PubChem BioAssay (NCATS)
Results filed as inconclusive are left out. The source made the active and inactive calls. Unless noted, calls follow the shape of the dose curve; as a rule, active = well fitted curve in the direction sought with a large enough effect; inconclusive = small, poorly fitted or top-dose-only effect, or another doubt; inactive = no such curve, though single readings can be large; an effect the other way counts as inactive or inconclusive.

What was measured:
[1] = Quantitative high throughput screen for delayed death inhibitors of the malarial parasite plastid, 48 hour incubation (AID 488752); also: nearly all actives have a fitted effect of over 65% in size; also: potency is read from the fitted curve at half-maximal effect
In short: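 Erythrocytes infected with P. falciparum carrying an integrated firefly luciferase reporter (2% hematocrit, 0.1% parasitemia final) were exposed to compounds in RPMI 1640/0.5% Albumax for 48 h at 37 C, 5% CO2. Growth inhibition was scored as reduced luminescence.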

[2] = biological target: Thioredoxin reductase 1, cytoplasmic (Rattus norvegicus) (UniProt O89049); assay: qHTS Assay for Substrates of Mammalian Selenoprotein Thioredoxin Reductase 1 (TrxR1) (AID 488772);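 also: NADPH fluorescence in the first read after selenite addition and not the 8 min delta; series mostly up to about 57 µM; 0% is about no effect; a drop in NADPH fluorescence below the no-compound background marks a TrxR1 substrate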
In short: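 Quantitative HTS in Tris-HCl buffer at pH 7.5 with EDTA and Tween-20, using rat TrxR1, 400 uM NADPH and 400 uM selenite (final). A fall in initial NADPH fluorescence relative to background marked substrate behaviour.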

[3] = biological target: Flap endonuclease 1 (Homo sapiens) (UniProt P39748); assay: qHTS Validation Assay for the Inhibitors of Human Flap endonuclease 1 (FEN1) (AID 488816); also: potency is read from the fitted curve at half-maximal effect
In short: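 FEN1, dispensed as a 10 nM reagent, was preincubated with pin-transferred compounds for 15 min at room temperature before substrate was added (50 nM final). Plates were read at 0 and 15 min, and a four-parameter Hill equation was fitted to the concentration-response data.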

[4] = biological target: M-phase phosphoprotein 8 (Homo sapiens) (UniProt Q99549); assay: qHTS Validation Assay for Inhibitors for MPP8 Chromodomain Interactions with Methylated Histone Tails (AID 488949); also: nearly all actives have a fitted effect of over 55% in size; also: potency is read from the fitted curve at half-maximal effect
In short: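 Disruption of the preformed MPP8–trimethyl-H3K9 peptide complex (both 50 nM, 30 min, RT) is measured after 30 min compound exposure, using AlphaScreen proximity beads; aurintricarboxylic acid titration serves as plate control.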

[5] = biological target: Chromobox protein homolog 1 (Homo sapiens) (UniProt P83916); assay: qHTS Validation Assay for Inhibitors of HP1-beta Chromodomain Interactions with Methylated Histone Tails (AID 488953);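 also: loss of AlphaScreen luminescence from HP1-beta binding biotinylated H3K9me3 peptide; series mostly up to about 110 µM; % is scaled to controls: 0 for no effect and ±100 for the full control effect; nearly all actives have a fitted effect of over 50% in size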
In short: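 HP1-beta (50 nM) was preincubated 30 min at room temperature with biotinylated H3(1-18)K9me3 peptide (50 nM) in PBS pH 7.4, 0.01% Tween-20, then with compounds 30 min. AlphaScreen signal was read after streptavidin donor/nickel chelate acceptor beads (10 ug/mL final).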

[6] = biological target: Methanococcus maripaludis chaperonin (MmCpn) (UniProt Q6LX38); assay: High-Throughput Screening for Modulators of Cytosolic Chaperonin Activity: MmCpn Primary Screen (AID 488978);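 also: 50 nM MmCpn enzyme hydrolysing 30 µM ATP at 37 °C; 0% is about no effect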
In short: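 Measures ATPase turnover of the M. maripaludis chaperonin (50 nM final) against 30 uM ATP over 10 min at 37C, with compound added 5 min beforehand at room temperature. ADP is quantified by HTRF immunodetection.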

[7] = biological target: Transient receptor potential cation channel subfamily V member 1 (Homo sapiens) (UniProt Q8NER1); assay: HTS Assay for Compounds that Act as Enhancers of the Vanilloid Receptor 1 (AID 488979); also: 0% is about no effect
In short: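 TRPV1-expressing cells loaded with Fluo-8 calcium dye; compounds added and calcium influx read kinetically for 3 min (agonist phase), then capsaicin at EC20 added and read 2 min more for enhancement. Fluorescence ex 480/em 520 nm.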

[8] = biological target: Thyrotropin receptor (Homo sapiens) (UniProt P16473); assay: qHTS Assay for Antagonists of the Thyroid Stimulating Hormone Receptor (AID 488980); also: series mostly up to about 58 µM; 0% is about no effect
In short: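 Cells expressing human TSHR (HEK293) are dispensed in HBSS/HEPES containing 70 uM RO 20-1724, compound is added, then TSH at EC80 (4 nM final). Antibody in lysis buffer follows, 30 minutes at room temperature before HTRF detection.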

[9] = biological target: D(1A) dopamine receptor (Homo sapiens) (UniProt P21728); assay: HTS Assay for Allosteric Agonists of the Human D1 Dopamine Receptor: Primary Screen for Agonists (AID 488981); also: potency is read from the fitted curve at half-maximal effect; as to activation: 0% is about no effect
In short: (§1)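 Tetracycline-induced HEK293 T-REx cells force-coupled to calcium signalling were incubated overnight at 30 C and dye-loaded at room temperature. Calcium flux over 180 s after compound addition flagged agonists; a further 180 s read after EC20 dopamine flagged potentiators.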

[10] = biological target: D(1A) dopamine receptor (Homo sapiens) (UniProt P21728); assay: HTS Assay for Allosteric Agonists of the Human D1 Dopamine Receptor: Primary Screen for Potentiators (AID 488982); also: 0% is about no effect
In short: as §1

[11] = biological target: D(1A) dopamine receptor (Homo sapiens) (UniProt P21728); assay: HTS Assay for Allosteric Agonists of the Human D1 Dopamine Receptor: Primary Screen for Antagonists (AID 488983);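 also: calcium flux response to an EC80 dopamine challenge measured with no-wash dye; % is scaled to controls: 0 for no effect and ±100 for the full control effect; nearly all actives have a fitted effect of over 65% in size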
In short: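 Tetracycline-induced HEK293 T-REx cells expressing force-coupled D1 were plated overnight at 30 C, dye-loaded for calcium, and read kinetically. Compounds were pinned in, then an EC80 dopamine challenge followed after 180 s to reveal antagonism.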

[12] = Validation screen for small molecules that induce genotoxicity in human embryonic kidney (HEK293T) cells expressing luciferase-tagged ELG1 (AID 493106); also: potency is read from the fitted curve at half-maximal effect
In short: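 HEK293T cells expressing luciferase-tagged ELG1 were exposed to compound or DMSO vehicle for 16 hr at 37 °C, 5% CO2. Genotoxic stress raises ELG1 levels, so increased luciferase signal after ONE-Glo addition and 30 min at room temperature marks hits.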

[13] = biological target: Thyrotropin-releasing hormone receptor (Homo sapiens) (UniProt P34981); assay: qHTS for Small Molecule Agonists and Allosteric Enhancers of Human TRH Receptor: Validation Screen for Agonists (AID 493127;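 active = calcium activation more than 3 SD above the typical response in the agonist read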;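 also: intracellular calcium rise by fluo-8 fluorescence before TRH EC20 addition; 0% is about no effect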); conditions: TRH receptor agonist cell assay; at 2 µM; stronger effect = higher value
In short: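 TRHR-expressing cells were plated overnight in serum-containing medium, then loaded with fluo-8 calcium dye at room temperature for 30 min–1.5 h. After a 10 s baseline, compound was pin-transferred and calcium fluorescence (ex 480/em 530) read kinetically for agonist response.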

[14] = Nrf2 qHTS screen for inhibitors: Validation (AID 493153; active = well fitted inhibition curve with a large enough effect in the main read-out, with a control signal flat, not every such curve was filed as active); conditions: Potency: luciferase luminescence; viability change: measured here: cytotoxicity max response
In short: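 A549 cells carrying an ARE-driven firefly luciferase reporter, in 5% FBS OPTI-MEM, were treated with compounds in concentration-response for 18-24 h at 37°C. Viability was read by CellTiter-Fluor fluorescence, then Nrf2 activity by luciferase luminescence.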

[15] = qHTS for Inhibitors of Cell Surface uPA Generation: Validation Assay (AID 493164);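 also: RAW 264.7 macrophage cells exposed to compound for 18 h; 0% is about no effect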
In short: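 RAW 264.7, 4000 cells/well, o/n plating; cpd 7-pt 1:5 dilution 2.45 nM–38.3 uM final; 18 h, 37 C/5% CO2; ATP-Lite, 5 s luminescence exposure.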

[16] = Validation screen for small molecules that induce DNA re-replication in SW480 colon adenocarcinoma cells (AID 504364); also: 0% is about no effect
In short: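 SW480 cells seeded at 250 per well were exposed to compound or DMSO for 48 hr at 37 C, 5% CO2, then stained with Hoechst for 40 min. DNA content per nucleus was imaged (405 nm ex, 500-530 nm em).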

[17] = biological target: ATPase family AAA domain-containing protein 5 (Homo sapiens) (UniProt Q96QE3); assay: Validation screen for small molecules that inhibit ELG1-dependent DNA repair in human embryonic kidney (HEK293T) cells expressing luciferase-tagged ELG1 (AID 493107);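 also: cells co-treated with the DNA-damaging agent 5-fluorouridine alongside compound; series mostly up to about 46 µM; % is scaled to controls: 0 for no effect and ±100 for the full control effect; inhibitors lower the ELG1-luciferase luminescence signal; nearly all actives have a fitted effect of over 70% in size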
In short: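 HEK293T cells expressing luciferase-tagged ELG1 were co-treated with 5-fluorouridine and compound or DMSO for 16 hr at 37 °C, 5% CO2. Luciferase activity was then read with ONE-Glo after 30 min at room temperature; suppressed signal indicates blocked ELG1 function.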

[18] = biological target: ATP-dependent 6-phosphofructokinase (Trypanosoma brucei brucei) (UniProt O15648); assay: qHTS Assay to Find Inhibitors of T. brucei phosphofructokinase: hit validation (AID 492961);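 also: luminescence reports ADP formed as PFK phosphorylates fructose-6-phosphate with ATP; series mostly up to about 51 µM; % is scaled to controls: 0 for no effect and ±100 for the full control effect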
In short: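 PFK 1.25 nM, F6P 0.5 mM, ATP 0.1 mM, MgCl2 5 mM, 0.1 M TEA pH 8.0, Tween20 0.01%, BSA 0.1%; 45 min RT. ADP-Glo two-step detection, luminescence. qHTS titration; curve fitting with curve-class categorization.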

[19] = biological target: Tyrosyl-DNA phosphodiesterase 1 (Homo sapiens) (UniProt Q9NUW8); assay: Confirmation Assay for Inhibitors of Tyrosyl-DNA Phosphodiesterase (TDP1) (AID 489007); conditions: recombinant human TDP1 enzymatic activity, dose-response; also: potency is read from the fitted curve at half-maximal effect; nearly all actives have a fitted effect of over 40% in size
In short: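 Recombinant E. coli-expressed Tdp1 (1 nM final) was preincubated with compounds 15 min at room temperature, then reacted 5 min with 15 nM 5'-biotin/3'-phosphotyrosine-FITC DNA substrate; cleavage read as loss of AlphaScreen signal (10 ug/ml beads, 10 min).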

Chain of Thioredoxin reductase 1, cytoplasmic (Rattus norvegicus) (O89049 whole entry, looked up): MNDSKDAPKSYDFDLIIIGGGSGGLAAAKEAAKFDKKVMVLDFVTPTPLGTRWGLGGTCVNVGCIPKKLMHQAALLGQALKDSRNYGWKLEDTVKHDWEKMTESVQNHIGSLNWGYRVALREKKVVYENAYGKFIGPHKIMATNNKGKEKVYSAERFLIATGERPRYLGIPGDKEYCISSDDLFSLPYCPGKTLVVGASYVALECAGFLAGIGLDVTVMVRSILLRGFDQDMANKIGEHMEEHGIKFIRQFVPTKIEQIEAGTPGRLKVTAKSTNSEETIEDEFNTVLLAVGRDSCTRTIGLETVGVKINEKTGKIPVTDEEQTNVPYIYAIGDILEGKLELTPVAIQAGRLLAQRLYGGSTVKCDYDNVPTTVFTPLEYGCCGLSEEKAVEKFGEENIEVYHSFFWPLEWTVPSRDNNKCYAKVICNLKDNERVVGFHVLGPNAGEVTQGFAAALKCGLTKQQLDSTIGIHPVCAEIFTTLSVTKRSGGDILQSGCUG
Chain of ATP-dependent 6-phosphofructokinase (Trypanosoma brucei brucei) (O15648 whole entry, looked up): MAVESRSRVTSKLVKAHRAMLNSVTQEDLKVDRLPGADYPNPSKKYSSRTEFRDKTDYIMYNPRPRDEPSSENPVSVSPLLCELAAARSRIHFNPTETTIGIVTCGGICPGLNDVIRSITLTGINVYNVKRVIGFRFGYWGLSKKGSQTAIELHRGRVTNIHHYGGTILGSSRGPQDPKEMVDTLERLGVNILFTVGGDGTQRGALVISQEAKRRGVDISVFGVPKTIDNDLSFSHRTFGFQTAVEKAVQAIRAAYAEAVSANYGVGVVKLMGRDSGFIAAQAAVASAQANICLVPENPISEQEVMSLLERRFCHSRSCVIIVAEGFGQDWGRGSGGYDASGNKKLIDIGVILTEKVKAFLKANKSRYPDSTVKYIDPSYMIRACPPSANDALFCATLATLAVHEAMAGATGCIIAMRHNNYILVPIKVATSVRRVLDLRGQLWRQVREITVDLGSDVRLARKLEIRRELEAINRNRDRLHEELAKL
Chain of Methanococcus maripaludis chaperonin (MmCpn) (Q6LX38 1-543): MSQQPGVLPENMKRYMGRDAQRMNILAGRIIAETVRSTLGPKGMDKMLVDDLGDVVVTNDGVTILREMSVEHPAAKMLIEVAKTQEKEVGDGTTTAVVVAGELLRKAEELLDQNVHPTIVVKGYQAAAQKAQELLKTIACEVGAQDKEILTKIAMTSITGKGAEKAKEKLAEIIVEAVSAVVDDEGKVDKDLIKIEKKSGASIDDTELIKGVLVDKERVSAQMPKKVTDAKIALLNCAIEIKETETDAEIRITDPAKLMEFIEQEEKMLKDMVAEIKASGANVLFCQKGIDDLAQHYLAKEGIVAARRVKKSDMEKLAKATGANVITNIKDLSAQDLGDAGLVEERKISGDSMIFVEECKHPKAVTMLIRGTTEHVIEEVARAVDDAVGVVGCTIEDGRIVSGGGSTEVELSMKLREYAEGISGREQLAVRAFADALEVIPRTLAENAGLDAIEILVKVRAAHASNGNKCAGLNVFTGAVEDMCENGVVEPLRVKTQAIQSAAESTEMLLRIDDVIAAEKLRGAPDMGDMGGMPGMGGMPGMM
Chain of M-phase phosphoprotein 8 (Homo sapiens) (Q99549 whole entry, looked up): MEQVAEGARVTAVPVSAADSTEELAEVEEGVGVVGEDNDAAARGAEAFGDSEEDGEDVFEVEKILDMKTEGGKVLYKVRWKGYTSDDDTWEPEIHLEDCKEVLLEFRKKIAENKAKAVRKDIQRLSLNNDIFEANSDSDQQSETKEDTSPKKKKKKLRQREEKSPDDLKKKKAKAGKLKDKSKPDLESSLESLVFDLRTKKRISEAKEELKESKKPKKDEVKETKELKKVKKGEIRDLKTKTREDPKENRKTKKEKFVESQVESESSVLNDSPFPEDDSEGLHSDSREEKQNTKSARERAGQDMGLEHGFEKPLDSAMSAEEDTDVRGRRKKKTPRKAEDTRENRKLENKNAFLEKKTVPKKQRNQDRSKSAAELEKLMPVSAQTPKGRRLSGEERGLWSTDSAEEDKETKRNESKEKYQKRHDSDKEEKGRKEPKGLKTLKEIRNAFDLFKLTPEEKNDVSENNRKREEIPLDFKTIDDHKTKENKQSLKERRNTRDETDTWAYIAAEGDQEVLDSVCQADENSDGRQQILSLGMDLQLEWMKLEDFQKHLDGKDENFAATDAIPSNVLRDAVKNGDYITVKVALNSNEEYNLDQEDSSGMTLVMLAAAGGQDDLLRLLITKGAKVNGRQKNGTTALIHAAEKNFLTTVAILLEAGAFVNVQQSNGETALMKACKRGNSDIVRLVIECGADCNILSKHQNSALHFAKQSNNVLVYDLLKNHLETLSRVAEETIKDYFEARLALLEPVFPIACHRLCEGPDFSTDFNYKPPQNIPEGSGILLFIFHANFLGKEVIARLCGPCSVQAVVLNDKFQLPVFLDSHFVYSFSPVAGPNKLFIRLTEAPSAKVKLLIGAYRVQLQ
Chain of D(1A) dopamine receptor (Homo sapiens) (P21728 whole entry, looked up): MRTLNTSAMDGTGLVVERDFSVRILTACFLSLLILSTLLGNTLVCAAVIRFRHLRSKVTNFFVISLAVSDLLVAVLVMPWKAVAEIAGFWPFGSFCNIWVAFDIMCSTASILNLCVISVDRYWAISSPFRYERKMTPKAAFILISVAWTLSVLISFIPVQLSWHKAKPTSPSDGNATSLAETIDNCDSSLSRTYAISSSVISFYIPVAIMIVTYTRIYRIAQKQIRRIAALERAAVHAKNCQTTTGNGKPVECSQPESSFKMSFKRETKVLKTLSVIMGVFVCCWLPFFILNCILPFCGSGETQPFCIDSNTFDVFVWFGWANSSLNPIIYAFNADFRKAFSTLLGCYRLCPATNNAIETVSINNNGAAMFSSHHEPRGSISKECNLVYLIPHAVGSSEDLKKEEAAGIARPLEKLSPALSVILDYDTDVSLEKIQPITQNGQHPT
Chain of Flap endonuclease 1 (Homo sapiens) (P39748 whole entry, looked up): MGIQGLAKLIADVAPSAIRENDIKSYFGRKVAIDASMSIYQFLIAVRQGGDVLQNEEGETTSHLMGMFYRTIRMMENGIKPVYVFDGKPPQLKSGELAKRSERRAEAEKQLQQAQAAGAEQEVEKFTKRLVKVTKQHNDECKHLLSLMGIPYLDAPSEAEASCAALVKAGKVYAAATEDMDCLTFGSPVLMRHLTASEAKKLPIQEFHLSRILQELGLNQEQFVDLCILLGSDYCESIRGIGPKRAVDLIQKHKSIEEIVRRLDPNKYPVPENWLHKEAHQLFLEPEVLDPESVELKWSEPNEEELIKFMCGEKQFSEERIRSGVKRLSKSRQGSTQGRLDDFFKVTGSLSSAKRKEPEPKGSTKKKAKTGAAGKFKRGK
Chain of Chromobox protein homolog 1 (Homo sapiens) (P83916 whole entry, looked up): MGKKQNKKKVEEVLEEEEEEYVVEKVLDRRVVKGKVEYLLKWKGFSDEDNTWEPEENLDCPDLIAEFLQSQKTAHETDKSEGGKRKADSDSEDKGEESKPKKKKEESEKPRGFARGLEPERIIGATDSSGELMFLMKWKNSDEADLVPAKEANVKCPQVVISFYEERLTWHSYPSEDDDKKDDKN
Chain of Thyrotropin receptor (Homo sapiens) (P16473 whole entry, looked up): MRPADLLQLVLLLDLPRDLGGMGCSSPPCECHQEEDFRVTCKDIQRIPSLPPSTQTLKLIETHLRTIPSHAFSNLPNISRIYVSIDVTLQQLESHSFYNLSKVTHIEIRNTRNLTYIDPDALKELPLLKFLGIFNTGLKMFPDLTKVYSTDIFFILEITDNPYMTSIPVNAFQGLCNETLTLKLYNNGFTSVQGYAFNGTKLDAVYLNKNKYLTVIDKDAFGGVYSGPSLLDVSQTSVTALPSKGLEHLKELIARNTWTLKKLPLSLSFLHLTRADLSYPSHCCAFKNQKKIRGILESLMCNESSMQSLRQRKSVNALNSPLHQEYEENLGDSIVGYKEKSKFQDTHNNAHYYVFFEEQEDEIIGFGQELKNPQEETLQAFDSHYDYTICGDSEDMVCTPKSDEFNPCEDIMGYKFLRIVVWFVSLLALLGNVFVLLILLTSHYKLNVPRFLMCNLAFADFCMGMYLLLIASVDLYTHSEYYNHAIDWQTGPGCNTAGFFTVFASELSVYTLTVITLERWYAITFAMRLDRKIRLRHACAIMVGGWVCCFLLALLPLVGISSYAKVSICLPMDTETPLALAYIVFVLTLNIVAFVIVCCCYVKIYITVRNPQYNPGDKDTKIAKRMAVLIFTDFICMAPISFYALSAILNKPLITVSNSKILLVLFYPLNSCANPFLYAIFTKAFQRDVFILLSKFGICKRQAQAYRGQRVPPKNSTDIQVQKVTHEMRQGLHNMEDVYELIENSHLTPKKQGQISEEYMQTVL
Chain of Thyrotropin-releasing hormone receptor (Homo sapiens) (P34981 whole entry, looked up): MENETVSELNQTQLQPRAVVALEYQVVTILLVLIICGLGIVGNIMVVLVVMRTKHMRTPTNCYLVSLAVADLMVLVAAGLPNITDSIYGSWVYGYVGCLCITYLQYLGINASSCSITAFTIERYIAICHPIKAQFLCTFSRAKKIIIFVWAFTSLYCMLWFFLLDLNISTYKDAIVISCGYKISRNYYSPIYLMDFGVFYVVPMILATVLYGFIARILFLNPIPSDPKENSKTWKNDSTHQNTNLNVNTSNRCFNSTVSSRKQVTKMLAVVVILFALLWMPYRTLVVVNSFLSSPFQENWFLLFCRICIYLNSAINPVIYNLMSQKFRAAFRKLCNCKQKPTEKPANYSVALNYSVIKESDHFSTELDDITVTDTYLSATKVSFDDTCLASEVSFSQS

CCCn1cnc2c1c(=O)n(CCCCC(C)=O)c(=O)n2C
-13.4%: viability change [14]
inactive: Potency [1] | outcome [2] | Potency [3] | Potency [4] | Potency [5] | Potency [6] | outcome [7] | outcome [8] | Potency [9] | outcome [10] | Potency [11] | Potency [12] | activation [13] 1.25% | Potency [14] | outcome [15] | outcome [16]

CN(C)CC[C@@H](c1ccc(Cl)cc1)c1ccccn1
inactive: Potency [1] | outcome [2] | Potency [3] | Potency [4] | Potency [5] | Potency [6] | outcome [7] | outcome [8] | Potency [9] | outcome [10] | Potency [11] | Potency [12] | outcome [17] | activation [13] 1.56% | Potency [14] | outcome [15] | outcome [16]
8.9%: viability change [14]

CCN(CC)CCCC(C)Nc1c2ccc(Cl)cc2nc2ccc(OC)cc12 (centres undefined)
inactive: outcome [2] | Potency [6] | outcome [8] | outcome [10] | activation [13] -2.88% | outcome [15] | outcome [16]
active: Potency [1] 37 nM | Potency [3] 15 µM | Potency [9] 11.2 µM | Potency [12] 2.59 µM

CCCCCCCCCCCCCCCC(=O)NCCO
-3.02%: viability change [14]
inactive: Potency [1] | outcome [2] | Potency [3] | Potency [4] | Potency [5] | Potency [6] | outcome [7] | outcome [8] | Potency [9] | outcome [10] | Potency [11] | Potency [18] | Potency [12] | outcome [17] | activation [13] 1.06% | Potency [14] | outcome [15] | outcome [16]

Cn1c(=O)c2c(ncn2CC2OCCO2)n(C)c1=O
inactive: Potency [18]

O=C(O)[C@@H]1CSCN1
inactive: Potency [18]

Oc1cn2c(n1)Nc1ccc(Cl)c(Cl)c1C2
inactive: Potency [18]

O=c1cc[nH]c(=O)[nH]1
inactive: Potency [18]

COc1ccc(S(=O)(=O)Nc2nnc(CC(C)C)s2)cc1
inactive: Potency [18]

O=Cc1ccccc1C=O
active: Potency [19] 14.1 µM
inactive: Potency [18]

CN(C)CCCN1c2ccccc2Sc2ccc(Cl)cc21
active: Potency [4] 35.5 µM
inactive: outcome [2] | Potency [3] | Potency [6] | outcome [8] | Potency [12] | activation [13] 11.5% | Potency [14] | outcome [15]
4.06%: viability change [14]

CC[C@@]1(c2ccccc2)NC(=O)N(C)C1=O
inactive: Potency [18]

Cc1cc(O)cc2c1O[C@](C)(CCC[C@H](C)CCC[C@H](C)CCCC(C)C)CC2
inactive: Potency [18]

CC1=C(/C=C/C(C)=C/C=C/C(C)=C/C(=O)O)C(C)(C)CCC1
-3.39%: viability change [14]
inactive: outcome [2] | Potency [3] | Potency [4] | Potency [6] | outcome [7] | Potency [9] | outcome [10] | Potency [11] | Potency [12] | outcome [17] | activation [13] 0.375% | Potency [14] | outcome [15] | outcome [16]
